Tests used:
Assay in all cases: PBM binding z-score (relative to random genomic background probes); higher = stronger binding; sequences stand for … in GC…GCGATTGACAGCGTAGAATGAAGG
[1] = test system: FXR:RXRa (NR concentration 270 nM, RXRa partner concentration 90 nM)
Summary of the method: (§1)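 For binding z-scores, the reference was random background probes on custom Agilent 4×180K protein-binding microarrays. These arrays were incubated 1 h with ligand-free nuclear receptor dimers in PBS pH 7.4, 2% milk, 0.02% Triton X-100, 1 mM DTT, 0.2 mg/mL BSA and 0.4 mg/ml salmon testes DNA. Fluorescence was scanned after antibody detection of each partner (one per run) and regression-normalized.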

[2] = test system: LXRa:RXRa (NR concentration 270 nM, RXRa partner concentration 90 nM)
Summary of the method: as §1

[3] = test system: LXRa homodimer (NR concentration 270 nM)
Summary of the method: as §1

[4] = test system: LXRb:RXRa (NR concentration 270 nM, RXRa partner concentration 90 nM)
Summary of the method: as §1

[5] = test system: LXRb homodimer (NR concentration 270 nM)
Summary of the method: as §1

[6] = test system: PPARa:RXRa (NR concentration 270 nM, RXRa partner concentration 90 nM)
Summary of the method: as §1

[7] = test system: PPARg:RXRa (NR concentration 180 nM, RXRa partner concentration 90 nM)
Summary of the method: as §1

[8] = test system: PPARg:RXRa 270nM:90nM, anti-RXR (NR concentration 270 nM, RXRa partner concentration 90 nM)
Summary of the method: as §1

[9] = test system: PPARg:RXRa 30nM:10nM, anti-RXR (NR concentration 30 nM, RXRa partner concentration 10 nM)
Summary of the method: as §1

[10] = test system: PPARg:RXRa 90nM:30nM, anti-RXR (NR concentration 90 nM, RXRa partner concentration 30 nM)
Summary of the method: as §1

Row | Sequence | PBM binding z-score [1] | PBM binding z-score [2] | PBM binding z-score [3] | PBM binding z-score [4] | PBM binding z-score [5] | PBM binding z-score [6] | PBM binding z-score [7] | PBM binding z-score [8] | PBM binding z-score [9] | PBM binding z-score [10]
1 | TCGAGTAGGTTACCAATGGGGCAATCAGCTTTCT | -0.178 | 1.28 | -0.627 | 0.776 | -1.22 | 1.27 | 0.44 | 1.02 | 1 | 1.13
2 | CGTCAAAGTTCAACTAAGGTAGCGTAAAGCACGC | 6.83 | 6.17 | 3.78 | 4.01 | 1.98 | 4.8 | 4.84 | 5.37 | 1.94 | 4.03
3 | TCTAGCAGGCCAGAGGGTTACTCAAGAGGTACGG | -0.419 | -0.0387 | -1.02 | -0.282 | -1.4 | 0.38 | 0.82 | 1.73 | 1.86 | 1.81
4 | CCAGACAGGTGAAAGGTAAATCAGTCTGGTACGC | 0.431 | 0.642 | -0.205 | 0.749 | -0.327 | 3.27 | 5.01 | 5.7 | 4 | 6.32
5 | ATCGAAAGATCGTGAGGTGAGTATACAGAAAGGC | 0.0329 | -0.211 | 0.0924 | -0.208 | -0.374 | 0.327 | 0.669 | -0.00875 | 0.225 | 0.106
6 | ACAGACAGGTGAGTGAAGGAAACTCAGCTGGACG | -0.54 | -0.517 | -0.15 | -0.792 | -0.646 | -1.08 | 0.519 | -0.724 | -0.177 | -0.368
7 | CAAACTAGGGCAAAGGTCAAAGTCGAGCCAACCA | 7.07 | 6.32 | 4.3 | 6.01 | 1.82 | 7.48 | 13.2 | 10.9 | 12.2 | 12.5
8 | CCTAGCAGGCCAGGGTCAGTCAAGCATTTCGCTT | 0.838 | 0.841 | -0.832 | 1.08 | -1.29 | 1.85 | -0.277 | 0.376 | -0.624 | -0.0858
9 | ACTATTAGTTGAGACGGGGGCAACCGATAGGTTG | 1.28 | 1.35 | 0.528 | 3.71 | 7.57 | 2.52 | 1.16 | 2.35 | 1.24 | 1.87
10 | CCTACTGGGCCATTCAGAGGTCATAGATCATATG | 2.57 | 4 | 5.67 | 3.75 | 0.161 | 3.83 | 2.65 | 3.2 | 1.2 | 2.48
11 | CGAACTAGGTCATTGACAGGACAGTCAATAGTAA | 4.28 | 3.15 | 0.489 | 2.19 | 0.17 | 4.74 | 7.38 | 6.08 | 3.32 | 5.75
12 | CCTTACTGGTCACTGACAGGTTATAGCATTTGGA | 0.509 | 0.779 | 0.811 | 0.822 | 0.49 | 0.699 | 0.266 | 0.384 | -0.0661 | 0.378
13 | ATCGAAAGGTCGACGAGGTGAGTACACACCGTTT | 4.47 | 3.65 | 0.0409 | 2.84 | 0.25 | 4.44 | 2.84 | 3.38 | 1.11 | 2.41
14 | CCTCGGAGGACAACAGGAGGGCAGAGCTGCCAGA | -0.363 | -0.203 | -0.39 | -0.91 | -0.963 | -0.724 | -0.101 | -1.25 | -1.32 | -1.32
15 | CAAACTAGGTCACCGGAAGGTCAAATTCCGCATG | 6.25 | 6.28 | 5.9 | 5.82 | 1.95 | 6.06 | 9.94 | 8.01 | 6.22 | 7.81
16 | GATACAGGGTCAGCTAGAGGCTAGAGTATGGAAA | 4.9 | 2.5 | -0.262 | 2.16 | -0.533 | 4.51 | 3.64 | 3.06 | 0.467 | 1.89
17 | TCTCGGAGGCCACGAAAGGTCAGAGCTCGACATC | 3.4 | 5.27 | 1.95 | 3.63 | -0.386 | 3.82 | 1.39 | 2.91 | 2.22 | 2.46
18 | CCTAGTTGGTCAGGAGGTCAGACACCGGATATGA | 2.18 | 2.3 | 0.868 | 2.16 | 0.128 | 3.04 | 2.05 | 2.35 | 0.691 | 1.69
19 | CAAACTAGTTCAAAGGTCAAAGTCGAGCCAACCA | 7.5 | 6.94 | 5.57 | 6.5 | 2.97 | 7.02 | 11 | 9.72 | 11.8 | 11.7
20 | AGAATGAGGTTGTACGTAGATCAGGGAAGAAAGT | -0.0554 | 0.156 | 0.00374 | 0.364 | 0.0497 | 0.574 | 0.188 | 0.124 | 0.21 | 0.207
21 | CAGCCTAGGTCAGGGCCAGTTTAGGAGGAACGTT | 2.04 | 1.26 | -0.426 | 0.837 | -1.02 | 2.13 | 0.55 | 0.962 | -0.489 | 0.124
22 | ATATGTAGGTTAGCTGTGGTCATTCAGACTAGGC | 0.89 | 1.93 | 0.212 | 0.643 | 0.0822 | 2.29 | 3.3 | 2.79 | 0.838 | 1.89
23 | CCTACTGGGCCAAAAAGGTCATTGAAGCCGATAA | 3.74 | 4.35 | 2.77 | 4.22 | 0.158 | 4.79 | 3.38 | 4.24 | 1.31 | 3.47
24 | AGAAGGAGGTTATACGTAGATCAGGGAAGAAAGT | 1.61 | 1.45 | 0.366 | 1.43 | 0.303 | 2.43 | 1.33 | 1.28 | 0.492 | 0.986
